The full ranking holds about 35,000 sequences; the median of “fluorescence intensity (a.u.)” is about 10,000, and the highest 2% start at about 52,000. Only a selection was taken, and the highest values are over-represented in it overall.

This experiment has as its target T1, OsWOX13 (Oryza sativa, UniProt Q5QMM3 1-267).
T1 sequence: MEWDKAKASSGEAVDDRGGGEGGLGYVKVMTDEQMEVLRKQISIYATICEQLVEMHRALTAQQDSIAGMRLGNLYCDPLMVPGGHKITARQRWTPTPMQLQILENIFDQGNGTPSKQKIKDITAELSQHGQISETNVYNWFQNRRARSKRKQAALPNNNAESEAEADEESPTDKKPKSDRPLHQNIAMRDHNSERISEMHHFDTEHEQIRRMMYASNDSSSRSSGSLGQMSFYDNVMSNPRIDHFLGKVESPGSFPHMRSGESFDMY
Briefly: protein-binding microarray (RPBM); PBS, 2% BSA, 51.3 ng/ul salmon testes DNA, 50 uM zinc acetate, 200 nM TF, 25 C, 1 h; high values mean tight binding. Particulars: protein: recombinant; tags: N-terminal polyhistidine and DsRed monomer fusion (pET32a); label: CyDye5-dUTP incorporated in the synthesized complementary strand; 3' TTTTT single-stranded linker to array surface; dsDNA, one strand shown. The method, boiled down: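 Ni–NTA purification followed expression in E. coli BL21-CodonPlus of transcription factors fused N-terminally to a polyhistidine tag and DsRed. At 200 nM in PBS with 2% BSA, salmon testes DNA and 50 µM zinc acetate, the protein was incubated for 1 h at 25 °C with a custom Agilent array that had been primer-extended with Cy5-dUTP and blocked with 2% BSA. After washing, the array was read on an Axon 4000B scanner. The binding signal is per-feature fluorescence intensity in arbitrary units.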
“TCGATAAATTGAGGAGACCAAAATTCACGAAATCAACATACGGAGTCACCTAGTGCAG”: the binding signal was 7550 fluorescence intensity (a.u.).
Then “CTTGATTAGTAGTTGGTTGCTCTTCTTCTTGTTCTTGGTTCGGAGTCACCTAGTGCAG”, with 64200 fluorescence intensity (a.u.); and “AATTTCTTGTTCAATCATTTCATATATATATACATGTAGGCGGAGTCACCTAGTGCAG”, with 6120 fluorescence intensity (a.u.).
In the case of “AAGATTTGTCTCATAAATTAGTCGCAATATGTGTAATTAGCGGAGTCACCTAGTGCAG” it was 7560 fluorescence intensity (a.u.); in that of “GCCGGGAGGGAGGGAGGGAGGGAGGGAGGGAGACCCCGCACGGAGTCACCTAGTGCAG”, 9960 fluorescence intensity (a.u.).
In the case of “ACTAAAATTTGATAAAATTTATTTTGCCTATAATATAAACCGGAGTCACCTAGTGCAG” it was 6120 fluorescence intensity (a.u.); in that of “TAAAATTGCATGTGATCATTTTGTAAGCTAAACTTTTATTCGGAGTCACCTAGTGCAG”, 11600 fluorescence intensity (a.u.); in that of “GTTGAAGGATCTGGATGATTAGACGAGCGATGGATCAGGTCGGAGTCACCTAGTGCAG”, 3720 fluorescence intensity (a.u.).
Take “TTAACAGATTCTTCTTAATTAATAAATAAGCTGTCATGATCGGAGTCACCTAGTGCAG”: the binding signal is 17300 fluorescence intensity (a.u.).
“ATTGAGTCAATCCACACTTTATTAGCACATTGGCCCACACCGGAGTCACCTAGTGCAG”: the binding signal is 3510 fluorescence intensity (a.u.).
Then “CATAAATCATTTCTTTTGTTTTCAAACTAAGCATATTTGACGGAGTCACCTAGTGCAG”, with 4540 fluorescence intensity (a.u.).
Then “TTGTATAAATTGGCTATTAGATTGGCTATAGATTAATTGGCGGAGTCACCTAGTGCAG”, with 58900 fluorescence intensity (a.u.); and “TAATTAATTAATTGATTGATTGATTTGAAACTGATTAATTCGGAGTCACCTAGTGCAG”, with 56200 fluorescence intensity (a.u.); and “AAGATTTAATTGTTACGAACACAACGGCGTAATCGGATCGCGGAGTCACCTAGTGCAG”, with 36000 fluorescence intensity (a.u.).
In the case of “GTAGATAGATGGCACATTGGCAGTGATGGCTGTGTACAGTCGGAGTCACCTAGTGCAG” it was 8260 fluorescence intensity (a.u.).
As for “ATTAATTATGTCATAAACTGTTGTTGATTTGTGCCAGTTTCGGAGTCACCTAGTGCAG”, the binding signal was 39500 fluorescence intensity (a.u.).
Then “GTTTGATTGCACATTATGTCCTTGGAGTTCTTCAACATAGCGGAGTCACCTAGTGCAG”, with 55700 fluorescence intensity (a.u.).
In the case of “CTAATTGAATAATCAAAATTTTAATCTTTGGTCGATAATGCGGAGTCACCTAGTGCAG” it was 63700 fluorescence intensity (a.u.).
Then “TGTAACTCTCGTATGTAATTGAGTAAAACATGTTGGTGCTCGGAGTCACCTAGTGCAG”, with 4540 fluorescence intensity (a.u.); and “CACTTAACTTAATTAGTTAATTATTGCTCTATTTTCTCTGCGGAGTCACCTAGTGCAG”, with 60500 fluorescence intensity (a.u.); and “CATCAACATATAATTGATTAAATATTAATTATAACAAACTCGGAGTCACCTAGTGCAG”, with 45700 fluorescence intensity (a.u.).
Take “TATTGATATGATTTAAATTGTCCTTGGTCTTGGTGTATAACGGAGTCACCTAGTGCAG”: the binding signal is 40700 fluorescence intensity (a.u.).
Then “AAAATAACTAATTGCACAGATTGTGACTAATTTGCGAGACCGGAGTCACCTAGTGCAG”, with 34900 fluorescence intensity (a.u.); and “AATGTCTGCAATTAATCAATCTGTTAATCTGTTATTAGTACGGAGTCACCTAGTGCAG”, with 21900 fluorescence intensity (a.u.); and “AAGATAATGATGTAGACACGCAATCTGCGCGGGCCCACCACGGAGTCACCTAGTGCAG”, with 6040 fluorescence intensity (a.u.).
Regarding “ACTATTATATTGATCAATTGATTACATAATTCACGTGTCGCGGAGTCACCTAGTGCAG”, the binding signal was 43700 fluorescence intensity (a.u.).
As to “ATGGATTAATTAGGCTCAAAAGATTTGTCTCACTATTTCCCGGAGTCACCTAGTGCAG”, the binding signal is 13500 fluorescence intensity (a.u.).
In the case of “GCTGTTTGATCCATAATTTATCCGCGCGTCGTCACTCCGACGGAGTCACCTAGTGCAG” it was 5840 fluorescence intensity (a.u.); in that of “CGTACAATATTAATTAAAGTGTTTAAGAAACAGAGACTAGCGGAGTCACCTAGTGCAG”, 3740 fluorescence intensity (a.u.); in that of “TCATGCAGTAATTAATCAGTGACAGTGAACCTTGTTAGTACGGAGTCACCTAGTGCAG”, 17400 fluorescence intensity (a.u.).
Turning to “AGGCTAATTAACAGAGAGGGGACAATATGCAACAACGTATCGGAGTCACCTAGTGCAG”, the binding signal is 24000 fluorescence intensity (a.u.).
In the case of “TTCACAAATTTTGATGCGATGATTAGCTAAGGCATGTTCGCGGAGTCACCTAGTGCAG” it was 23500 fluorescence intensity (a.u.); in that of “AAACCATTGCAAATTAACTCTCCAAATGGTTTCAGAGACGCGGAGTCACCTAGTGCAG”, 4040 fluorescence intensity (a.u.).
Then “TTTAATTGATGGAGCGGTAATGGTAATAGTTCTTCACTCACGGAGTCACCTAGTGCAG”, with 57300 fluorescence intensity (a.u.).
Then “TTCAATTGATGTTCTTGCTTGCAAGTTGCAACGAGATTTGCGGAGTCACCTAGTGCAG”, with 7920 fluorescence intensity (a.u.); and “CGACTGATTGGTTGGGGTCATGGTTGGAACAAAATTTCCTCGGAGTCACCTAGTGCAG”, with 52800 fluorescence intensity (a.u.).
Regarding “CCTTAATTGTGGGGCTGACTGCTATTTTCTATATCATGTGCGGAGTCACCTAGTGCAG”, the binding signal is 56000 fluorescence intensity (a.u.).
In the case of “CCAAATCAATCAAATCGCATTCCACCAATTCTCCACTCTCCGGAGTCACCTAGTGCAG” it was 27300 fluorescence intensity (a.u.).
In the case of “TTGCATGTTTGTGGATTGATACATTAGATATTGATCTATCCGGAGTCACCTAGTGCAG” it was 3540 fluorescence intensity (a.u.); in that of “GTATTAATCATGTTTTATCATCTAACAACAACGAAAATACCGGAGTCACCTAGTGCAG”, 7970 fluorescence intensity (a.u.); in that of “GTAGTTAATTGTAAACACTGTACTAAGCAGTATACATTTTCGGAGTCACCTAGTGCAG”, 20300 fluorescence intensity (a.u.).
Turning to “GGCTTGATTTATTGATTTGTTCTTTAGTACTCCAGTTCAACGGAGTCACCTAGTGCAG”, the binding signal is 25700 fluorescence intensity (a.u.).

The record behind these values is publication PMC7819943, “Rice protein-binding microarrays: a tool to detect cis-acting elements near promoter regions in rice”.
